Composite z-score and z-score data for 13 compounds are collected here from PubChem BioAssay.

Test [1] in a line: anti-His antibody binders, primary screen, artefact control for SMM control protein annotation, biochemical, small-molecule microarray, 635 nm fluorescence (AID 1128).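 Note: score merges feature fluorescence with signal-to-noise for each printed compound spot.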 As to conditions: anti-His Alexa647 antibody binding, higher = more signal.
In test [2] the test system is Human papillomavirus type 1a E7 protein (residues 1-88). The test is described as follows: HPV1a E7 small-molecule binders, primary screen, biochemical, small-molecule microarray, residues 1-88, 635 nm (AID 1129). The note with it: small-molecule microarray binding, fluorescence 635 nm; higher = more signal.
The target of test [3] is Focal adhesion kinase 1 (Homo sapiens) (UniProt Q05397). Nature of the test: small-molecule microarray binders of FAK, primary screen, biochemical, 635/667 nm fluorescence, BSA, DTT (AID 1130).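 Note: composite of spot emission at 667 nm and signal to noise over triplicate slides.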 The note with it: PTK2 binding, 635 nm fluorescence, higher = more signal.
Chain of Focal adhesion kinase 1 (Homo sapiens) (Q05397 whole entry, looked up): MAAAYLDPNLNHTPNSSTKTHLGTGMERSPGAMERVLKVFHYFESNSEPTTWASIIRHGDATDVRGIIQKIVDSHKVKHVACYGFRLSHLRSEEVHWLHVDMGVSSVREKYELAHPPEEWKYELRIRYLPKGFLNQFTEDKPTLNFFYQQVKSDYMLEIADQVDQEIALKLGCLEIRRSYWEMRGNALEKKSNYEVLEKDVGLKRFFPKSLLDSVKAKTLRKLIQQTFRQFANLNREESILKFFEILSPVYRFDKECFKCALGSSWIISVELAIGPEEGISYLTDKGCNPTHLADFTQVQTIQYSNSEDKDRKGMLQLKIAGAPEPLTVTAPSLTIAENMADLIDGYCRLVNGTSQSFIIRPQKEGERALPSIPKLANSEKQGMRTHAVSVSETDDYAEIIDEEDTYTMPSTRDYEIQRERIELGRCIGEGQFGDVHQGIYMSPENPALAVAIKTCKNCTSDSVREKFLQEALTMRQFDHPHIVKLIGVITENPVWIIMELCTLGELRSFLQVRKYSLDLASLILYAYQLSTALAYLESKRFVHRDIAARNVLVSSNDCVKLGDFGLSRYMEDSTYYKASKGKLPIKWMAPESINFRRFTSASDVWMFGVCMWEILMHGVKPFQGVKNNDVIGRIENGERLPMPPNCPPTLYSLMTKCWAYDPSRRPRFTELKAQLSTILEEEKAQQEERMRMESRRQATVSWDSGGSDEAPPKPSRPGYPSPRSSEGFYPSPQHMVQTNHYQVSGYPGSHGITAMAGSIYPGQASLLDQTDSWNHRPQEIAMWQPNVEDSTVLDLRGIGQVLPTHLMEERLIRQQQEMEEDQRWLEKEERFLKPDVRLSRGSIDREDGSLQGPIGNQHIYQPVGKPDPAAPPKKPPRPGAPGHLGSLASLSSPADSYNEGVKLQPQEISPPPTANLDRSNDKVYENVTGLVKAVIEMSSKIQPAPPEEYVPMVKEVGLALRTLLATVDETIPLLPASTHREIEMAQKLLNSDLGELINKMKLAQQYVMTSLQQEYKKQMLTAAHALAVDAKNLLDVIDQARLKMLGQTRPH
For test [4], the system named is Fibrinogen (Alexa647-labelled). Nature of the test: fibrinogen binders on compound microarrays, profiling panel, artefact control for SMM control-protein annotation, biochemical, small-molecule microarray, 635/667 nm fluorescence (AID 1131).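 Note: z-score merges 667 nm fluorescence with per-spot signal-to-noise over triplicate slides.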 As to conditions: fibrinogen-A647 binding fluorescence, higher = more signal.
Test [5] deals with Follistatin (Homo sapiens) (UniProt P19883). Nature of the test: follistatin binders on small-molecule microarrays, primary screen, biochemical, small-molecule microarray, 635/667 nm fluorescence (AID 1132). The note with it: FST binding, 635 nm fluorescence, higher = more signal.
Chain of Follistatin (Homo sapiens) (P19883 whole entry, looked up): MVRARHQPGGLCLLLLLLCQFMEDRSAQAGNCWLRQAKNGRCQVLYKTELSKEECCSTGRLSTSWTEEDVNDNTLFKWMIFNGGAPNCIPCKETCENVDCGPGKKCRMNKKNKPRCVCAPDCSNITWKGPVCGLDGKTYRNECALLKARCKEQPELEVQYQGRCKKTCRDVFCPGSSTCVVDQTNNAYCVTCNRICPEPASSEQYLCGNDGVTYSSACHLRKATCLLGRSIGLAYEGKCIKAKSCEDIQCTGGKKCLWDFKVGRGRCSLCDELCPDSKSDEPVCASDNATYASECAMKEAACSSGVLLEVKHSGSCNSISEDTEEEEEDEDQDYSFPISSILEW
Test [6] concerns the target Fibroblast growth factor 2 (Homo sapiens) (UniProt P09038). Nature of the test: FGF2 binders on small-molecule microarrays, primary screen, biochemical, small-molecule microarray, 635/667 nm fluorescence (AID 1133). The note with it: small-molecule microarray binding, FGF2, fluorescence 635/667; higher = more signal.
The nature of test [7]: mitochondrial membrane potential change in A549 cells, profiling panel, cell-based, JC-1 fluorescence, basal, 24 h, 100 nL (AID 1138).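 Note: A549 lung adenocarcinoma cells under basal conditions with no added stimulus; test concentration not given here.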 As to conditions: higher = more signal.
Test [8] relates to Lefty1. Nature of the test: Lefty1 binders on small-molecule microarrays, primary screen, biochemical, small-molecule microarray, 635/667 nm fluorescence (AID 1139). The note with it: small-molecule microarray binding, fluorescence 635/667; higher = more signal.
Test [9] deals with wheat germ agglutinin (Triticum aestivum), Alexa647-labelled. The test is described as follows: wheat germ agglutinin binders on compound microarrays, profiling panel, artefact control for SMM control-protein annotation, biochemical, small-molecule microarray, 635/667 nm fluorescence (AID 1140).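 Note: score merges 667 nm feature emission with signal to noise over triplicate slides.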 The note with it: WGA-A647 binding, 635 nm fluorescence, higher = more signal.
The target in test [10] is Luciferin 4-monooxygenase (Photinus pyralis) (UniProt P08659). The test is described as follows: firefly luciferase enzyme inhibitors, primary screen, biochemical, luminescence, purified enzyme, 2006 set (AID 1141).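 Note: cell-free assay with purified firefly luciferase at 100 ng per well in PBS; test concentration not given here.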 The note with it: SteadyGlo luminescence, 30 min, higher = more signal, called active from +8 up or from −8 down.
Chain of Luciferin 4-monooxygenase (Photinus pyralis) (P08659 whole entry, looked up): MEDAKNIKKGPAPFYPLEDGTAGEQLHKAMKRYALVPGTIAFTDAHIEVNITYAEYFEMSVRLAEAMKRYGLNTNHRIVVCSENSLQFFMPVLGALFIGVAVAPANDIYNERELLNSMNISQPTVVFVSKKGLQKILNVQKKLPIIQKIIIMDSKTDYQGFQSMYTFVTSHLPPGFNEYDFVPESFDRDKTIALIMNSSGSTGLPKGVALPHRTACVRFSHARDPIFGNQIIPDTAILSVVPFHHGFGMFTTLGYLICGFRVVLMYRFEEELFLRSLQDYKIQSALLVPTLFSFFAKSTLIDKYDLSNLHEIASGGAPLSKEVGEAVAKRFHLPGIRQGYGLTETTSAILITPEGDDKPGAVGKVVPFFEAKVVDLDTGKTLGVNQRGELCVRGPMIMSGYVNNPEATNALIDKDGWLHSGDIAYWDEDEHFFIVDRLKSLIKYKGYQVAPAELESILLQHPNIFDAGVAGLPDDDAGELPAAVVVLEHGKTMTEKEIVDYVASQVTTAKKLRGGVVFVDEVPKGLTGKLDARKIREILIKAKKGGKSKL

Activity calls are given as the source filed them.

Chain of Fibroblast growth factor 2 (Homo sapiens) (P09038 whole entry, looked up): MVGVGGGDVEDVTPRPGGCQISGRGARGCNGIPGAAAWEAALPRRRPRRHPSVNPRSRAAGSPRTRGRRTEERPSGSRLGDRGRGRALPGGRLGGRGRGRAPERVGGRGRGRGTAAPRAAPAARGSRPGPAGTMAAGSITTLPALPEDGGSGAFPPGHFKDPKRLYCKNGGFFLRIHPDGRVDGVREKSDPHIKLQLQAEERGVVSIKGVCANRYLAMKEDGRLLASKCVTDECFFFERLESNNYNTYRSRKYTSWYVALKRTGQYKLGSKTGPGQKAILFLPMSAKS

As to `C=CCNC(=O)[C@@H]1[C@H]2C(=O)O[C@H](c3ccccc3)[C@H](c3ccccc3)N2[C@H](c2ccc(OCCO)cc2)[C@@]12C(=O)N(C(=O)OCCOC)c1ccc(C#CCCO)cc12`, the composite z-score in test [1] was found to be 0.32; in test [2], 1.17; in [3], 1.12; in test [4], 0.736; in [5], 1.33; in [6] it was 0.482. For the same compound, the composite z-score in test [8] is 1.1; in test [9] it was 0.719. The z-score in test [7] is -0.295; in test [10], -11.1 (active).
Turning to `COc1ccc(C(O)C2C=CC3C(=O)N(c4ccccc4)C(=O)C3N2Nc2ccc(C(C)C)cc2)c2ccccc12` (stereo not given), the composite z-score in test [1] was 1.74; in test [2], 1.25; in [3] it was 0.588; in [4], 0.976; in test [5], 0.862; in test [6], -0.25. For the same compound, the composite z-score in test [8] was determined as 0.031; in test [9], 0.838. In addition, the z-score in test [7] was 0.543; in test [10] it was -1.65 (inactive).
As to `CN(C)CCCCNC(=O)[C@H]1C[C@H]2C(=O)N[C@@H](CCCC[N+](C)(C)C)C(=O)N2[C@H]1c1ccc(O)cc1`, the composite z-score in [1] is 1.12; in test [2] it was -0.454; in [3], -0.294; in test [4] it was -1.24; in [5] it was 0.525; in test [6], 0.0954. The values for the composite z-score in test [8] and in [9] were 0.306 and 0.0976, respectively. Also, the z-score in test [7] was -0.247; in [10], 0.0252 (inactive).
Turning to `C=C(C)C1CCC(C(O)C2C=CC3C(=O)N(C)C(=O)C3N2Nc2cc(OC)c(OC)c(OC)c2)CC1` (stereo not given), the composite z-score in test [1] came to 1.23; in test [2], 1.24; in test [3], 0.573; in [4], 0.723; in [5], 1.31; in test [6] it was 0.425. Also, the composite z-score in test [8] came out at 0.677; in test [9] it was 0.504. Further, the figures for the z-score in [7] and in test [10] were 0.444 and -1.07 (inactive), respectively.
As for `C=CC[C@H](OC(=O)Nc1ccc(SC)cc1)c1ccc(OCCO)cc1`, the composite z-score is 0.299 in [1]; -0.444 in test [2]; -0.452 in test [3]; -1.96 in test [4]; 0.734 in [5]; 0.144 in [6]. For the same compound, the values for the composite z-score in test [8] and in test [9] were 0.34 and 0.61, respectively. In addition, the z-score in test [7] is 0.08; in [10], -1.93 (inactive).
Take `COc1ccc([Si](C)(C)[C@H]2[C@H](CCO)O[C@@]3(C(=O)N(Cc4ccccc4)c4ccc(N5CCOC5=O)cc43)[C@@H]2C)cc1`: the composite z-score worked out at 0.783 in [1]; 0.981 in test [2]; 0.0096 in [3]; 0.773 in test [4]; 0.701 in test [5]; 1.11 in test [6]. Further, the composite z-score in [8] came out at 0.385; in test [9] it was 0.986. For the same compound, the z-score was 0.571 in [7] and 0.446 (inactive) in test [10].
As for `CN1C(=O)C2C=CC(C(O)c3ccc(I)cc3)N(Nc3ccccc3)C2C1=O` (stereo not given), the composite z-score in [1] is 0.276; in test [2], 1.22; in test [3], -0.161; in test [4], 1.02; in test [5] it was 1.19; in [6], 0.979. Further, the composite z-score came out at 0.465 in [8] and 0.86 in [9]. The z-score in test [7] was 0.255; in test [10] it was -0.431 (inactive).
Turning to `CN(C)C(=O)[C@]1(CCS(=O)(=O)c2ccccc2)N=C(c2ccc(OCCCO)cc2)O[C@@H]1c1ccccc1`, the composite z-score in [1] was found to be 1.57; in test [2], 1.26; in test [3], 1.23; in test [4], 1; in test [5], 1.29; in [6], 0.345. Besides, the composite z-score in [8] is 0.476; in test [9], -0.0414. For the same compound, the results for the z-score in [7] and in test [10] were 0.17 and 0.396 (inactive), respectively.
Regarding `CC(C)[C@H]1NC(=O)[C@@]23C(=O)N[C@@H](Cc4ccccc4)C2[C@H](C)[C@@]2(C)O[C@H]2C3/C=C/C/C=C\CNC(=O)[C@H](Cc2ccccc2)NC1=O` (stereo not given in full), the composite z-score in test [1] turned out to be 0.591; in [2] it was 0.973; in test [3] it was 0.117; in test [4] it was 0.982; in test [5], 1.31; in test [6], 1.42. The composite z-score in [8] stood at 1.57; in [9] it was 0.489. Further, the figures for the z-score in [7] and in test [10] were -0.182 and -0.894 (inactive), respectively.
In the case of `C=C[C@@H](OC)[C@H](OC(=O)Nc1ccc(OC)cc1)c1ccc(OC)c(O)c1`, the composite z-score is 0.122 in test [1]; -1.06 in test [2]; -0.384 in test [3]; -1.1 in test [4]; 0.0112 in test [5]; -0.685 in test [6]. Also, the composite z-score in test [8] was -0.396; in test [9], -0.0358. The z-score in test [7] was 0.232; in [10], -0.737 (inactive).
For `C=CCC(OC(C)=O)[C@@H]1[C@@H](N(Cc2ccc(-c3cccc(C(F)(F)F)c3)o2)C(=O)c2ccc(C)cc2)c2cc(OCCCO)ccc2N1C(=O)Cc1ccc(OC)cc1` (stereo not given in full), the composite z-score in [1] is -0.139; in [2], -0.269; in test [3] it was -0.542; in test [4], -0.366; in test [5] it was 1.02; in test [6], -0.289. For the same compound, the values for the composite z-score in test [8] and in test [9] were 0.189 and 0.0232, respectively. In addition, the values for the z-score in test [7] and in test [10] were 1.36 and 0.147 (inactive), respectively.
As for `COC(=O)[C@@]1(Cc2ccccc2CN=[N+]=[N-])N=C(c2ccc(OCCCO)cc2)O[C@H]1c1ccccc1CN=[N+]=[N-]`, the composite z-score was -0.242 in [1]; 0.113 in test [2]; -0.198 in test [3]; -0.819 in test [4]; -0.261 in test [5]; -0.167 in test [6]. The results for the composite z-score in test [8] and in test [9] were -1.09 and 0.495, respectively. In addition, the z-score is -0.546 in [7] and -2.23 (inactive) in test [10].
With `COC(=O)c1c2oc(c1C(=O)OC)C(=O)N1CCC[C@H]1Cn1nncc1CN(Cc1ccccc1)C(=O)N[C@H](CO)CC2`, the composite z-score is 0.328 in test [1]; -0.243 in test [2]; 0.291 in test [3]; 0.676 in test [4]; 0.423 in test [5]; 1.04 in test [6]. The results for the composite z-score in [8] and in test [9] were 0.783 and 0.18, respectively. Moreover, the values for the z-score in test [7] and in [10] were 0.39 and -1.29 (inactive), respectively.
